# Active and inactive are the calls of the source.
# Legend:
# Albumin (Bos taurus) = Albumin (Bos taurus) (UniProt P02769); experiment: bovine serum albumin binders on microarray, profiling panel, artefact control for SMM control protein annotation, biochemical, small-molecule microarray, Alexa647 label, 635/667 nm fluorescence (AID 1118); conditions: BSA-A647 binding, fluorescence 635 nm, higher = more signal;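 note: score merges 667 nm emission intensity and signal-to-noise per printed compound spot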
# Sequence of Albumin (Bos taurus) (P02769 whole entry, looked up): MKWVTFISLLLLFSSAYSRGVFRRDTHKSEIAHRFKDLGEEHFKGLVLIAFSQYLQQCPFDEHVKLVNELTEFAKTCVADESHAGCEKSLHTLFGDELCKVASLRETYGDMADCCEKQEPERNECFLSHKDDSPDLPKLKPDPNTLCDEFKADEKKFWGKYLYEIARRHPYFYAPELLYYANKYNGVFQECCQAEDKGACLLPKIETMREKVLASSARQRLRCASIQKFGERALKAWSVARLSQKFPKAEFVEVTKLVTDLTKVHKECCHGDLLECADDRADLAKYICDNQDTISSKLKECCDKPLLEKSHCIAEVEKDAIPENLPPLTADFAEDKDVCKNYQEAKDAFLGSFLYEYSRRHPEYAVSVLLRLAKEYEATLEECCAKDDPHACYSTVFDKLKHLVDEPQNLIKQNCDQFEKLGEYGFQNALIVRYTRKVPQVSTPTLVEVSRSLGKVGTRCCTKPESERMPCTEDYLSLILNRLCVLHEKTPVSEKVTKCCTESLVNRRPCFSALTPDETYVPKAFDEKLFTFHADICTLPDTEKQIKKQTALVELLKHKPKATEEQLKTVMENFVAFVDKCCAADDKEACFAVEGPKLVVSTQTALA
# [1] = small-molecule microarray binders of probe aXIP, primary screen, biochemical, NeuroSMM set, 635/667 nm fluorescence (AID 1119); conditions: higher = more signal, called active from +8 up or from −8 down;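 note: probe is the protein aXip251-270 applied at 1 µg/mL to compound-printed slides; binding of probe to printed compounds measured as 667 nm fluorescence plus signal to noise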
# [2] = small-molecule binders of probe aNOTCH3, primary screen, biochemical, small-molecule microarray, 635/667 nm fluorescence (AID 1120); conditions: higher = more signal;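 note: probe is a biotin-tagged antibody raised against NOTCH3 rather than NOTCH3 protein; score merges spot fluorescence near 667 nm with spot signal to noise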
# [3] = small-molecule binders of probe aNOTCH2, primary screen, biochemical, small-molecule microarray, 635/667 nm fluorescence (AID 1121); conditions: higher = more signal;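 note: score merges feature fluorescence read at 667 nm with its signal to noise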
# [4] = target: Carbonic anhydrase 2 (Homo sapiens) (UniProt P00918); experiment: CAII small-molecule binders, profiling panel, biochemical, small-molecule microarray, Alexa647-labelled CAII (AID 1122); conditions: CAII-A647 binding fluorescence, higher = more signal
# [5] = COS7 lysate on small-molecule microarray, probe aHis, 635 nm (AID 1123); conditions: COS7 cell lysate, fluorescence, higher = more signal;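 note: z-score combines 667nm fluorescence intensity with signal-to-noise per printed compound spot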
# [6] = compound binding in COS7 lysate, probe aLAP1, primary screen, cell lysate, small-molecule microarray (AID 1124); conditions: probe aLAP1, fluorescence, higher = more signal;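 note: lysate comes from COS7 cells expressing LAP1 and is applied at 0.3 µg/mL; score merges spot fluorescence near 667 nm with signal-to-noise over triplicate slides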
# Sam68 (KHDRBS1) = experiment: Sam68 small-molecule binders, primary screen, biochemical, small-molecule microarray, 635 nm fluorescence (AID 1125); conditions: small-molecule microarray binding, higher = more signal;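 note: score merges 667 nm channel intensity with signal to noise over triplicate slides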
# [7] = system: Chordin-like protein 2 (CHRDL2); experiment: CHRDL2 small-molecule binders, primary screen, biochemical, small-molecule microarray, 635 nm fluorescence (AID 1126); conditions: small-molecule microarray binding, fluorescence 635 nm; higher = more signal;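 note: printed compound slides probed with Chrdl2 protein at 4 µg/mL for 1 h at 4 C; score merges 667 nm emission intensity with signal to noise over three replicate slides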
# [8] = target: Concanavalin-A (Canavalia ensiformis) (UniProt P02866); experiment: ConA small-molecule binders, primary screen, artefact control for SMM control protein annotation, biochemical, small-molecule microarray, Alexa647 label, 635 nm (AID 1127); conditions: ConA-A647 binding fluorescence, higher = more signal;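 note: z combines 667 nm emission intensity with signal-to-noise across three replicate slides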
# Sequence of Concanavalin-A (Canavalia ensiformis) (P02866 whole entry, looked up): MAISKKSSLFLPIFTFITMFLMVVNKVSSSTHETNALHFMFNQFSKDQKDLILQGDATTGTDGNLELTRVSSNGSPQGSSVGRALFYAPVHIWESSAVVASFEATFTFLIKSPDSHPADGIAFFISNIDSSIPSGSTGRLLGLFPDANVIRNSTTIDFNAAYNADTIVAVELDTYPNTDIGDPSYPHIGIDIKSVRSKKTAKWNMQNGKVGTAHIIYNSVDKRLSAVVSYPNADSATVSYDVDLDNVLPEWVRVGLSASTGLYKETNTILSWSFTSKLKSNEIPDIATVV
Compound,composite z-score (Albumin (Bos taurus)),composite Z-score [1],composite z-score [2],composite z-score [3],composite z-score [4],composite z-score [5],composite z-score [6],composite z-score (Sam68 (KHDRBS1)),composite z-score [7],composite z-score [8]
CCOC(=O)C1=CCC(c2ccc(C)cc2)N(S(=O)(=O)c2ccc(C)cc2)C1 (stereo not given),0.0328,0.798 (inactive),0.037,-0.146,0.251,1.43,-0.347,0.747,0.137,0.995
CCOC(=O)C[C@H]1[C@H](OC(=O)Cc2ccc3c(c2)OCO3)[C@@H](NC(=O)c2ccc3ccccc3c2)c2cc(OCCCO)ccc2N1C(=O)c1ccccc1,0.601,-0.0185 (inactive),-0.0077,-0.14,0.32,1.04,0.186,1.09,0.308,0.541
CN1C(=O)C2C=CC(C(O)C3=C[C@H]4C[C@@H](C3)C4(C)C)N(Nc3ccccc3)C2C1=O (stereo not given in full),0.566,-0.636 (inactive),0.169,-0.0712,0.645,1.75,-0.678,1.31,0.307,0.782
O=C1O[C@H](c2ccccc2)[C@H](c2ccccc2)N2[C@H]1[C@@H](C(=O)O)[C@]1(C(=O)Nc3ccc(C#CC4=CCCCC4)cc31)[C@H]2c1ccccc1OCCO,0.871,0.685 (inactive),0.806,0.0062,0.602,2.06,0.834,1.31,0.401,1.19
CC(C)(C)OC(=O)CC[C@@]1(C(N)=O)N=C(c2ccc(OCCCO)cc2)O[C@@H]1c1ccccc1,0.604,-0.327 (inactive),0.3,0.011,0.758,2.99,0.26,1.3,-0.796,0.722
Cc1ccc(S[C@]2(C(=O)NCCN3CCOCC3)CC(=O)N(Cc3ccccc3)[C@@H]2c2ccc(CO)cc2I)cc1,0.285,0.994 (inactive),-0.165,-0.14,0.667,1.43,0.202,-0.388,-1.59,-0.112
COc1ccc(C(O)C2C=CC3C(=O)N(C)C(=O)C3N2N2CCCCC2)c2ccccc12 (stereo not given),0.9,0.476 (inactive),0.432,-0.0351,0.448,2.89,-0.32,1.31,-0.147,1.21
COCCOC(=O)N1C(=O)[C@@]2(c3cc(C#CCNC(N)=O)ccc31)[C@H](C(=O)NC[C@H](O)c1ccccc1)[C@H]1C(=O)O[C@H](c3ccccc3)[C@H](c3ccccc3)N1[C@@H]2c1ccccc1OCCO,0.509,0.529 (inactive),0.411,0.0156,0.296,1.28,0.854,1.28,0.209,1.01
C=CC[C@@]1(C(=O)NCc2ccccc2)N=C(c2ccc(OCCCO)cc2)O[C@@H]1c1ccccc1N=[N+]=[N-],0.98,-0.108 (inactive),0.355,0.0186,0.712,3.18,0.736,1.3,-0.623,0.906
COCCOC(=O)N1C(=O)[C@@]2(c3ccccc31)[C@H](c1ccc(O)cc1)N1[C@H](c3ccccc3)[C@H](c3ccccc3)OC(=O)[C@H]1[C@@H]2C(=O)NC[C@H](O)c1ccccc1,0.827,0.442 (inactive),0.0888,-0.0513,0.756,1.79,0.506,1.07,-1.04,0.291
COc1ccc(C(=O)Nc2ccc(CN3C(=O)[C@@]4(O[C@@H](CCO)[C@H]([Si](C)(C)c5ccc(OC)cc5)[C@H]4C)c4ccccc43)cc2)cc1,-0.338,0.673 (inactive),0.0034,-0.0999,0.531,0.81,0.292,1.3,0.959,1.14
C=C(CCCC)C(=O)CC[C@H](OC(C)=O)c1cccc(OCCO)c1,-1.33,-0.126 (inactive),-0.224,-0.205,-0.361,-0.0995,-0.186,-0.11,-1.14,-0.502
CCOC1=C2C(CN(S(=O)(=O)c3ccc(C)cc3)C2c2ccc(C)cc2)C2C(=O)N(c3ccccc3)C(=O)C2C1 (stereo not given),0.453,0.0045 (inactive),0.24,-0.0665,0.676,1.58,0.377,0.814,0.479,0.654
COCCOC(=O)N1C(=O)[C@@]2(c3cc(C#CC4(O)CCCCCC4)ccc31)[C@H](c1ccc(O)cc1)N1[C@H](c3ccccc3)[C@H](c3ccccc3)OC(=O)[C@H]1[C@@H]2C(=O)Nc1nc2ccccc2s1,0.873,0.0656 (inactive),0.499,0.203,0.362,1.85,0.552,1.32,0.524,0.785
COC(=O)[C@@]1(Cc2ccc(OC)cc2)[C@H]2c3cc(C(=O)N4CCCC4)n(Cc4ccc(OC)c(OC)c4)c3C[C@H]2CN1C(=O)c1ccccc1,1.08,0.983 (inactive),1.28,0.852,0.592,2.74,0.601,1.3,0.206,1.14
CCCCCN1CC=CC23O[C@@H]4/C=C\CCCOC(=O)C4[C@H]2C(=O)N(C(CO)C(C)C)[C@@H]3C1=O (stereo not given in full),1,0.586 (inactive),-0.139,-0.14,0.819,-0.168,-0.12,-0.656,-0.718,-0.574

Compound,composite z-score (Albumin (Bos taurus)),composite Z-score [1],composite z-score [2],composite z-score [3],composite z-score [4],composite z-score [5],composite z-score [6],composite z-score (Sam68 (KHDRBS1)),composite z-score [7],composite z-score [8]
C=CCN(Cc1ccccc1)C(=O)C(c1cccs1)N(CCOCCO)C(=O)/C=C\C(=O)O (stereo not given),-0.462,0.131 (inactive),-0.553,-0.165,0.39,-0.25,-0.658,-0.754,-3.82,-1.33
CN1C(=O)C2C=CC(C(O)c3cccs3)N(Nc3ccccc3)C2C1=O (stereo not given),0.95,-0.227 (inactive),0.0873,-0.0856,0.831,1.87,-0.0235,0.186,0.0907,0.442
O=C1C2C=CC(C(O)c3ccc(F)cc3)N(Nc3ccccc3F)C2C(=O)N1c1ccccc1 (stereo not given),0.983,0.482 (inactive),0.323,-0.0194,0.823,3.13,-0.0953,1.13,-0.868,0.493
CCC(CC)C(O)C1C=CC2C(=O)N(C)C(=O)C2N1Nc1ccccc1 (stereo not given),0.333,-0.574 (inactive),0.149,-0.05,0.652,2.5,0.515,1.07,-0.237,1.2
C[C@@H]1ON(c2cccc(C(=O)OC(C)(C)C)c2)[C@H](c2ccc(Br)cc2)[C@H]1C(=O)N1C(=O)OC[C@H]1Cc1ccccc1,0.0512,0.0724 (inactive),0.0325,-0.0454,0.133,1.2,0.261,1.21,0.52,1.09
CN1C(=O)C2C=CC(C(O)c3ccc(-c4ccccc4)s3)N(N(c3ccccc3)c3ccccc3)C2C1=O (stereo not given),0.828,0.81 (inactive),-0.0865,-0.134,0.365,1.69,-0.149,0.749,0.414,1.08
COC(=O)[C@@]1(Cc2ccc(F)cc2)[C@H]2c3cc(C(=O)N4CCCC4)n(Cc4cc(C)n(C)n4)c3C[C@H]2CN1C(=O)c1ccccc1,1.09,2.46 (inactive),0.318,0.385,0.664,3.58,1.14,1.32,-0.642,1.14
C=CCOC(=O)[C@H]1[C@@H]2C(=O)O[C@@H](c3ccccc3)[C@@H](c3ccccc3)N2[C@@H](c2ccc(OCCOC(=O)[C@@H]3C[C@@H]4C(=O)N[C@@H](CCCCN(C)C)C(=O)N4[C@@H]3c3ccc(O)cc3)cc2)[C@]12C(=O)Nc1ccc(I)cc12,-0.342,0.711 (inactive),-0.0111,-0.18,0.574,1.66,0.278,1.3,1.24,1.15
CCCC[C@H]1OB(O)C[C@H]2C1=C(COc1ccccc1)C[C@H]1C(=O)N(C)C(=O)[C@H]12,-0.137,-0.252 (inactive),-0.0046,-0.0596,-0.0293,0.486,0.0594,-0.348,0.497,-0.271
O=C1O[C@H](c2ccccc2)[C@H](c2ccccc2)N2[C@H]1[C@@H](C(=O)O)[C@]1(C(=O)Nc3ccc(C#CCCO)cc31)[C@H]2c1ccc(O)cc1,0.279,0.0575 (inactive),-0.0014,-0.0467,0.501,0.651,0.514,0.0673,-0.823,-0.161
COCCOC(=O)N1C(=O)[C@@]2(c3cc(C#CC4=CCCCC4)ccc31)[C@H](C(=O)N1CCc3cc(OC)c(OC)cc3C1)[C@H]1C(=O)O[C@H](c3ccccc3)[C@H](c3ccccc3)N1[C@@H]2c1ccc(OCCO)cc1,0.448,0.238 (inactive),0.0836,-0.152,0.194,1,0.378,1.29,0.69,1.14
CC(C)c1ccc(NN2C(C(O)C(c3ccccc3)c3ccccc3)C=CC3C(=O)N(c4ccccc4)C(=O)C32)cc1 (stereo not given),0.933,-0.136 (inactive),0.424,0.101,0.797,2.74,0.902,1.32,-0.348,1.14
CCCC#C[Si](O[C@H](CC)c1cn([C@H](CO)Cc2ccccc2)nn1)(C(C)C)C(C)C,0.868,-0.483 (inactive),-0.108,-0.0986,0.667,0.516,-0.126,0.838,0.322,0.632
C=CCNC(=O)[C@H]1[C@@H]2C(=O)O[C@@H](c3ccccc3)[C@@H](c3ccccc3)N2[C@@H](c2ccc(O)cc2)[C@]12C(=O)N(C(=O)OCCOC)c1ccc(C#CCNC(N)=O)cc12,-0.213,0.384 (inactive),0.0955,0.0313,0.484,0.275,0.0793,1.13,0.64,0.932
CC1(C)[C@@H]2CC(C(O)C3C=CC4C(=O)N(c5ccccc5)C(=O)C4N3Nc3ccccc3)=C[C@H]1C2 (stereo not given in full),0.566,-0.212 (inactive),-0.0144,0.0127,0.408,1.61,0.322,0.031,0.684,0.566
